The supplement of paper PMC9694430
Where a name gives a salt, the structure may show the parent alone.

What was measured:
Experiment in all cases: thermal shift delta Tm vs DMSO control; higher = stronger stabilization (binding)
Settings in all cases: 12.5 µM; protein concentration 2 µM
LOC_OS02G45750-cb003 = tested on: LOC_OS02G45750-cb003
Outline: (§1)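 Rice kinase domain constructs, made in E. coli and purified, were placed in 96-well plates at 2 μM in 19.5 μl of 100 mM potassium phosphate pH 7.5, 150 mM NaCl, 10% glycerol and 5 × SYPRO Orange, with compound in DMSO. A temperature ramp from 25°C to 95°C at 0.05°C/s was used for differential scanning fluorimetry. The melting temperature shift is a triplicate mean compared with DMSO-only protein, derived from Boltzmann fits.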

LOC_OS02G54510-cb004 = tested on: LOC_OS02G54510-cb004
Outline: as §1

LOC_OS03G04050-cb001 = tested on: LOC_OS03G04050-cb001
Outline: as §1

LOC_OS03G12390-cb001 = tested on: LOC_OS03G12390-cb001
Outline: as §1

LOC_OS03G27990-cb004 = tested on: LOC_OS03G27990-cb004
Outline: as §1

LOC_OS03G50450-cb001 = tested on: LOC_OS03G50450-cb001
Outline: as §1

LOC_OS03G50810-cb003 = tested on: LOC_OS03G50810-cb003
Outline: as §1

LOC_OS04G35114-cb001 = tested on: LOC_OS04G35114-cb001
Outline: as §1

LOC_OS04G38480-cb003 = tested on: T1, LOC_OS04G38480-cb003
T1 sequence (whole entry): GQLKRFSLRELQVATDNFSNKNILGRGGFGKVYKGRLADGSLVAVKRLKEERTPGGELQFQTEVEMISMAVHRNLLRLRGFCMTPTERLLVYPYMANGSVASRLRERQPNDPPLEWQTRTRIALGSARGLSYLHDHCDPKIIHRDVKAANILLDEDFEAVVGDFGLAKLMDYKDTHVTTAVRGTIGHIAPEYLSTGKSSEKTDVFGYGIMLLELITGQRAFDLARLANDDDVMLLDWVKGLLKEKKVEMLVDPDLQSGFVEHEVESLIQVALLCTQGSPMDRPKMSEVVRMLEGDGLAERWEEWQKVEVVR
Outline: as §1

LOC_OS04G41100-cb001 = tested on: T2, LOC_OS04G41100-cb001
T2 sequence (whole entry): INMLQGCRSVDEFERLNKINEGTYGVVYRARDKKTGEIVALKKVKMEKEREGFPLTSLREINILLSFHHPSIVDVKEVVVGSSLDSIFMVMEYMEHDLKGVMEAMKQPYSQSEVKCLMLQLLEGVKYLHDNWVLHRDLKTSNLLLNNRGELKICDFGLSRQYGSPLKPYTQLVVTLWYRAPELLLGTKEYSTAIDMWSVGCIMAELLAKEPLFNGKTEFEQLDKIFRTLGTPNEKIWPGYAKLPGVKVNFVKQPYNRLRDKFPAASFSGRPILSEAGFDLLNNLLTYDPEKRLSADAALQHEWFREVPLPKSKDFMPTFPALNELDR
Outline: as §1

LOC_OS04G57630-cb004 = tested on: LOC_OS04G57630-cb004
Outline: as §1

LOC_OS05G07850-cb002 = tested on: LOC_OS05G07850-cb002
Outline: as §1

LOC_OS05G16824-cb004 = tested on: LOC_OS05G16824-cb004
Outline: as §1

LOC_OS05G28520-cb001 = tested on: LOC_OS05G28520-cb001
Outline: as §1

LOC_OS05G30820-cb001 = tested on: LOC_OS05G30820-cb001
Outline: as §1

LOC_OS05G43570-cb004 = tested on: LOC_OS05G43570-cb004
Outline: as §1

LOC_OS06G16330-cb003 = tested on: LOC_OS06G16330-cb003
Outline: as §1

LOC_OS06G22820-cb001 = tested on: T3, LOC_OS06G22820-cb001
T3 sequence (whole entry): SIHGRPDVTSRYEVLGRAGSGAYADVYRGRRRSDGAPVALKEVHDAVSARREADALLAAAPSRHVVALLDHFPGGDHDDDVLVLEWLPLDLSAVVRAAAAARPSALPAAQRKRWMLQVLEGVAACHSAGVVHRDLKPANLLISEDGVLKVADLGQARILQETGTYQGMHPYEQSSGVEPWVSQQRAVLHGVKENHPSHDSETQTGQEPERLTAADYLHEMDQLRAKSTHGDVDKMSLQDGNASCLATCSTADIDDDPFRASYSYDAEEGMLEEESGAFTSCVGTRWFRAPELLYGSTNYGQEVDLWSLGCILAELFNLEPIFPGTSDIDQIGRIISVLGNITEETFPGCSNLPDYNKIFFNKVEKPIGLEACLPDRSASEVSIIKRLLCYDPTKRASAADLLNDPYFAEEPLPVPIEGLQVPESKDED
Outline: as §1

LOC_OS07G06570-cb004 = tested on: LOC_OS07G06570-cb004
Outline: as §1

LOC_OS07G07230-cb001 = tested on: LOC_OS07G07230-cb001
Outline: as §1
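Further: purified Escherichia coli-expressed rice kinase domain construct.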

Chain of LOC_OS06G16330-cb003 (as listed by the source): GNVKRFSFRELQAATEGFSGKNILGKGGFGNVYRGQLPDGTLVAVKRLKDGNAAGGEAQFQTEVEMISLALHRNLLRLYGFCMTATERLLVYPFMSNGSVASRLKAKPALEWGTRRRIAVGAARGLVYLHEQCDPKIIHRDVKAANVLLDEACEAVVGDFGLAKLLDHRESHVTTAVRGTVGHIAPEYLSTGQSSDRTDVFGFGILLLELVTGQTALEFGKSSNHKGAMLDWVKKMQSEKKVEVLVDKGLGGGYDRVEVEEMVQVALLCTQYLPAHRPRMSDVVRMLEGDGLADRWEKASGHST

Row | SMILES | thermal shift delta Tm (LOC_OS02G45750-cb003) [°C] | thermal shift delta Tm (LOC_OS02G54510-cb004) [°C] | thermal shift delta Tm (LOC_OS03G04050-cb001) [°C] | thermal shift delta Tm (LOC_OS03G12390-cb001) [°C] | thermal shift delta Tm (LOC_OS03G27990-cb004) [°C] | thermal shift delta Tm (LOC_OS03G50450-cb001) [°C] | thermal shift delta Tm (LOC_OS03G50810-cb003) [°C] | thermal shift delta Tm (LOC_OS04G35114-cb001) [°C] | thermal shift delta Tm (LOC_OS04G38480-cb003) [°C] | thermal shift delta Tm (LOC_OS04G41100-cb001) [°C] | thermal shift delta Tm (LOC_OS04G57630-cb004) [°C] | thermal shift delta Tm (LOC_OS05G07850-cb002) [°C] | thermal shift delta Tm (LOC_OS05G16824-cb004) [°C] | thermal shift delta Tm (LOC_OS05G28520-cb001) [°C] | thermal shift delta Tm (LOC_OS05G30820-cb001) [°C] | thermal shift delta Tm (LOC_OS05G43570-cb004) [°C] | thermal shift delta Tm (LOC_OS06G16330-cb003) [°C] | thermal shift delta Tm (LOC_OS06G22820-cb001) [°C] | thermal shift delta Tm (LOC_OS07G06570-cb004) [°C] | thermal shift delta Tm (LOC_OS07G07230-cb001) [°C]
1 | C=CC(=O)N1CCN(CCCn2c(=O)c(-c3c(Cl)c(OC)cc(OC)c3Cl)cc3cnc(NC)nc32)CC1 | 1.93 | 0.21 | 0.58 | -0.09 | 0.48 | 0.92 | 0.26 | -0.04 | 0.5 | 0.38 | 0.34 | 0.01 | 3.63 | -0.19 | 0.06 | 0.18 | -0.29 | 0.15 | 0.73 | 1.75
2 | CSc1cccc(Nc2ncc3cc(-c4c(Cl)cccc4Cl)c(=O)n(C)c3n2)c1 | 1.81 | 1.36 | 0.46 | 0.1 | 0.26 | 0.49 | 0.58 | 2.51 | 1.67 | 0.59 | 0.15 | 5.12 | 1.03 | 0.64 | 0.34 | 0.27 | 0.34 | 0.59 | 0.45 | 0.66
3 | COc1cc(F)c(F)c(Nc2ccc(I)cc2F)c1NS(=O)(=O)C1(C[C@H](O)CO)CC1 [Refametinib (RDEA119, Bay 86-9766)] | 0.64 | 0.25 | 0.61 | 0.09 | 0.41 | 0.71 | 0.41 | 0.19 | 0.79 | 0.72 | 0.29 | 0.16 | -0.08 | 1.02 | 0.34 | 0.4 | 0.11 | 1.27 | 0.72 | 0.01
4 | Cc1[nH]c(/C=C2\C(=O)Nc3ccc(S(=O)(=O)Cc4c(Cl)cccc4Cl)cc32)c(C)c1C(=O)N1CCC[C@@H]1CN1CCCC1 | 0 | 0.51 | 0.3 | 4.07 | 0.43 | 0.47 | 0 | 7.26 | 2.55 | 0.74 | 2.32 | 10.3 | 0 | 0.75 | 0.48 | 0.55 | 6.03 | 0.86 | 0.77 | 0.98
5 | Cc1ccc(NC(=O)c2ccc(CN3CCN(C)CC3)cc2)cc1Nc1nccc(-c2cccnc2)n1 [Imatinib Mesylate (STI571)] | 0.55 | 0.16 | 0.17 | 0.88 | -0.03 | -0.05 | 0.09 | 0.75 | 0.34 | 0.59 | 0.35 | 2.65 | 0.21 | 0.58 | 0.32 | 0.49 | 0.2 | 0.68 | 1.07 | 0.85
6 | CC(C)(C#N)c1ccc(N2C(=O)OCc3cnc4ccc(-c5cnc6ccccc6c5)cc4c32)cc1 | 0.62 | 0.01 | 0.55 | 0.2 | 0.32 | 0.21 | 0.32 | 1.01 | 0.8 | 0.2 | 0.16 | 1.96 | -0.65 | 0.5 | 0.58 | 0.71 | 0.44 | 0.89 | 1.76 | 0.63
7 | COc1cc2nccc(Oc3ccc(NC(=O)Nc4cc(C)on4)c(Cl)c3)c2cc1OC [Tivozanib (AV-951)] | 2.56 | 3.55 | 0.02 | 1.3 | 0.02 | -0.03 | 2.67 | 3.47 | 4.03 | 0.72 | 3.28 | 9.77 | 2.86 | 2.41 | 0.62 | 0.21 | 10.8 | 0.55 | 0.52 | -0.04
8 | Cc1cc(CS(=O)(=O)c2ccccc2)cc(OCc2ccc(CN3CCC[C@@H]3CO)cc2)c1 | -0.41 | 0.16 | 0.65 | -0.25 | 0.41 | 0.6 | 0.23 | 0.57 | 0.83 | 0.44 | 0.05 | -0.44 | -3.52 | 0.56 | 0.38 | 0.08 | -0.51 | 0.68 | 1.18 | 0.08
9 | O=C(Nc1cc(C(F)(F)F)cc(C(F)(F)F)c1)c1cc(Cl)ccc1O | 0.1 | -0.16 | 0.55 | 1.46 | 0.24 | 0.5 | 0.7 | 0.29 | 0.16 | 0.52 | -0.05 | -0.13 | -0.94 | 0.78 | 0.67 | 0.76 | 0.52 | 0.91 | 1.68 | -0.11
